Source: PubChem BioAssay AID2401 (Southern Research Specialized Biocontainment Screening …, 2010)
Out of some 2,200 compounds screened, about 530 (24%) were called active.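 The calls were made as follows: active = inhibition above a set limit at one or more concentrations of the dose series; inactive = inhibition under that limit at every dose.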 Not all results are given here. Entries with a potency or affinity are not part of this list.

Assay: S. Typhimurium nonspecific reporter signal inhibition – Salmonella Typhimurium, GFP fluorescence, counter-screen for PhoP regulon inhibitor project, dose response (AID 2401);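 also: S. typhimurium with Mg-insensitive nmpC-GFP reporter grown at 10 µM Mg2+; drop in reporter fluorescence reflects general culture growth inhibition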
Conditions: 4 h; series mostly up to 150 µM

Structure (SMILES) | outcome
Cc1[nH]n(-c2ncc(-c3ccc(Cl)cc3)s2)c(=O)c1C(c1ccc(Cl)cc1)C(C#N)C#N (stereo not given) | inactive
CCN(C(C)=O)c1nc(CSc2nnc(NC(C)C)s2)cs1 | inactive
c1ccc2[nH]c(CSc3nccs3)nc2c1 | inactive
Cc1ccccc1OCC(=O)N/N=C/c1ccco1 | inactive
S=c1[nH]nc(Cc2cccc3ccccc23)o1 | inactive
CC(=O)c1cccc(NC(=O)NCc2ccco2)c1 | inactive
Cc1ccc(NC(=O)c2cc(S(=O)(=O)N3CCC4(CC3)OCCO4)ccc2F)cc1 | inactive
O=C(c1cn(-c2ccccc2)nc1-c1cccnc1)N1CCCCC1 | inactive
CC(=O)N1CCC(N(CCN2CCOCC2)C(=S)Nc2cccc(C)c2C)CC1 | inactive
Cc1c(Cl)cccc1NC(=O)CSCC(N)=O | inactive
COc1cc(C2Nc3cccc4cccc(c34)N2)cc(OC)c1OC(C)=O | inactive
CC(=O)Oc1c2occc2cc2ccc(=O)oc12 | inactive
Cc1ccc2c(c1)cc(CN(Cc1ccc3c(c1)OCO3)C(=O)c1cnccn1)c1nnnn12 | inactive
CSc1ccc(C(=O)/C=C/c2ccc(N)cc2)cc1 | inactive
Cc1cccc(NC(=O)c2cc(N3C(=O)CCC3=O)ccc2Cl)n1 | inactive
CN(CCO)c1cc(Sc2nc3ccccc3s2)c2nonc2c1[N+](=O)[O-] | inactive
Cc1ccccc1-n1c(C)cc(/C=N/Nc2ccc([N+](=O)[O-])cn2)c1C | inactive
O=C(CSc1nc2ccccc2s1)Nc1ccc(N2CCOCC2)c(Cl)c1 | inactive
Cc1cc([N+](=O)[O-])ccc1NC(=O)Cc1ccc(F)cc1 | inactive
O=C(CSc1n[nH]c(=O)[nH]c1=O)N/N=C/c1ccccc1 | inactive
O=C(CSCc1ccccc1)N/N=C/c1ccccc1OCc1ccccc1 | inactive
Cc1ccc([N+](=O)[O-])cc1NC(=S)NC(=O)C(C)(C)C | inactive
COc1ccc(-n2ncc(S(=O)(=O)c3ccccc3)c2-c2ccc(Cl)cc2)cc1 | inactive
COc1ccc(Cl)cc1C(=O)Nc1ccc(NC(=O)c2ccco2)cc1 | inactive
O=C(Nc1cccc(Cl)c1)C1C2CCC3C(CCC21)C3(Cl)Cl (stereo not given) | inactive
COc1cccc(-n2c(N)c(C(=O)Nc3c(C)n(C)n(-c4ccccc4)c3=O)c3nc4ccccc4nc32)c1 | inactive
COc1ccc(N2C(=O)CC(Sc3nc(C)c4c(n3)CCCC4)C2=O)cc1 (stereo not given) | inactive
COc1ccc(-c2cnn3c(N)c(S(=O)(=O)C(C)(C)C)cnc23)cc1 | inactive
Cc1ccc2nc(NNC(=O)c3ccc(S(=O)(=O)N4CCc5ccccc5C4)cc3)sc2c1 | inactive
O=C(/C=C/c1ccc2c(c1)OCO2)N1CCN(c2ccccc2F)CC1 | inactive
